Most compounds without a hit are left out; they make up all but 1.2% or so of the library.
RGS7-Gao: RGS7-Galphao binding modulators, primary screen, biochemical, multiplexed bead flow cytometry; binding response (% of control), % at 10 µM; Guanine nucleotide-binding protein G(o) subunit alpha (Homo sapiens), P09471; actives lie on both sides; 220,000 tested, 0.35% active; in the data active = binding response below about 49% or above about 150%; inconclusive = no clear call, values can overlap the other calls; inactive = in between;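 also: fluorescent Galphao held in activated GDP-AlF4 state binding bead-coupled RGS7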
Target sequence (P09471 whole entry, looked up): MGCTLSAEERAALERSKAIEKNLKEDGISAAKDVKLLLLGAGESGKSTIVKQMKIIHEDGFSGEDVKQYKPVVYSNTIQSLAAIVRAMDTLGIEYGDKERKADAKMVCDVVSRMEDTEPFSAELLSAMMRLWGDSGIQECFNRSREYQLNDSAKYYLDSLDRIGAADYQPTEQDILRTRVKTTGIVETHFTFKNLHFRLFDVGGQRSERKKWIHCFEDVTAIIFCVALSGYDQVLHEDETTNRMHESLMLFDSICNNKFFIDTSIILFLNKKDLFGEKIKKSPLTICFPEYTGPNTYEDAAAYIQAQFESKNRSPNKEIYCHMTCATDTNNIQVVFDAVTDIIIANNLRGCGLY
GSH fluor: compound fluorescence on glutathione beads, profiling panel, artefact control, biophysical, 488/530 nm, flow cytometry | GSH beads flow cytometry, compound fluorescence 488/530 nm; stronger effect = higher value | fluorescence (KMESF) at 10 µM | 190,000 tested, 0.25% active | AID 1776, 2009; in the data active = fluorescence above about 89;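 also: glutathione beads carrying GST-tagged Bcl family fusion proteins plus one bare bead set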
RGS4-Gao reg: modulators of RGS4 binding to Galphao, primary screen, biochemical, multiplexed bead flow cytometry; Guanine nucleotide-binding protein G(o) subunit alpha (Homo sapiens), P09471; actives lie on both sides; binding response (% of control), % at 10 µM; 220,000 tested, 0.33% active; AID 1415, 2008; in the data active = binding response below about 49% or above about 150%; inactive = in between;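 also: fluorescent Galphao activated with aluminum fluoride binding bead-coupled RGS4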
RGS8-Gao reg: RGS8-Galphao binding modulators, primary screen, biochemical, multiplexed bead flow cytometry; response (percent of control binding), % at 10 µM; actives lie on both sides; 220,000 tested, 0.34% active; in the data active = response below about 60% or above about 140%; inactive = in between;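 also: Galphao activated as the GDP aluminium fluoride complex binding bead-coupled RGS8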
RGS16-Gao: modulators of RGS16 binding to Galphao, primary screen, biochemical, human proteins, multiplexed bead flow cytometry; bead-based flow cytometry RGS16-Galphao binding, fluorescence; actives lie on both sides; 220,000 tested, 0.38% active; binding response (% of control), % at 10 µM; Regulator of G-protein signaling 16 (Homo sapiens) + Guanine nucleotide-binding protein …;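 also: Galphao activated by GDP with aluminum fluoride before binding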
Avidin fluor: green autofluorescence of compounds with avidin beads – biophysical, 488/530 nm, flow cytometry, artefact control, profiling panel | compound fluorescence 488/530 nm; stronger effect = higher value | fluorescence (KMESF) at 10 µM | 220,000 tested, 0.38% active; in the data active = fluorescence above about 47
RGS-Gao: modulators of RGS–Galpha-o binding, primary screen, biochemical, multiplexed beads, flow cytometry, RGS4/7/8/16/19; shares compounds with RGS16-Gao; multiplexed bead flow cytometry; RGS4–Galpha-o binding response, % at 10 µM; 1,600 tested, 99% active; AID 1504, 2009;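 also: fluorescently labeled Galpha-o bound to GDP with aluminium fluoride binding biotinylated RGS beads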
Biotin-avidin: disruption of biotin probe capture by avidin, counter-screen for RGS protein interaction modulators, biochemical, flow cytometry, bead-based; shares compounds with RGS16-Gao; streptavidin beads, fluorescein-biotin binding; inhibition, % at 10 µM; 1,700 tested, under 10 active; AID 1783, 2009;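 active = inhibition above 50%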;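 also: median green fluorescence of gated singlet beads compared with DMSO control wells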
RGS8-Gao confirm: RGS8-Galphao binding modulators, confirmation, biochemical, multiplexed bead flow cytometry, single concentration. bead-based flow cytometry RGS8-Galphao binding, fluorescence; actives lie on both sides. shares compounds with RGS16-Gao. 1,700 tested, 3% active. AID 1836, 2009. binding response (% of control), % at 10 µM; in the data active = binding response below about 72% or above about 130%; inactive = in between;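 also: Galphao activated as GDP AlF4 complex before binding bead RGS8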
RGS7-Gao single: RGS7-Galphao binding modulators, confirmation, biochemical, multiplexed bead flow cytometry, single concentration; bead-based flow cytometry RGS7-Galphao binding; actives lie on both sides; 1,700 tested, 7.8% active; response (percent of control binding), % at 10 µM; shares compounds with RGS16-Gao; in the data active = response below about 75% or above about 130%; inactive = in between;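 also: fluorescent Galphao activated with GDP and aluminum fluoride binding bead-coupled RGS7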
RGS16-Gao conf: modulators of RGS16-Galphao protein binding, confirmation, biochemical, single concentration, multiplexed bead flow cytometry; response (% of control binding), % at 10 µM; 1,700 tested, 4% active; shares compounds with RGS16-Gao; bead-based flow cytometry; actives lie on both sides; AID 1838, 2009; in the data active = response below about 74% or above about 130%; inactive = in between;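 also: Galphao activated as the GDP aluminium fluoride complex binding bead-coupled RGS16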
RGS4-Gao confirm: modulators of RGS4-Galphao protein binding, confirmation, biochemical, single concentration, multiplexed bead flow cytometry | actives lie on both sides | 1,700 tested, 4% active | binding response (% of control), % at 10 µM | shares compounds with RGS16-Gao | AID 1840, 2009; in the data active = binding response below about 74% or above about 130%; inactive = in between
RGS19-Gao single: regulators of RGS19-Galphao binding, confirmation, biochemical, single point, multiplexed bead flow cytometry; response (percent of control binding), % at 10 µM; shares compounds with RGS16-Gao; 1,700 tested, 5% active; bead-based flow cytometry RGS19-Galphao binding; actives lie on both sides; in the data active = response below about 50% or above about 160%; inactive = in between
Hits are given with their value; - = inactive; ? = inconclusive; . = no result given; [ ] = remark or other dose. Unless noted, no rule for the calls is given here.

SMILES	RGS7-Gao	GSH fluor	RGS4-Gao reg	RGS8-Gao reg	RGS16-Gao	Avidin fluor	Biotin-avidin	RGS8-Gao confirm	RGS7-Gao single	RGS16-Gao conf	RGS4-Gao confirm	RGS19-Gao single	others
CCN(N=O)[C@@H](Cc1ccccc1)CN(N=O)[C@@H](Cc1ccccc1)CN(C)N=O	17.1	-	29.5	29.3	20.8	-	-	-	-	-	-	-
COc1ccc(-c2ccc(SCC(=O)N3CCOCC3)nn2)cc1OC	.	-	.	.	.	.	-	-	-	-	-	-
COCCn1c(SCC(=O)Nc2nnc(C)s2)nnc1-c1ccncc1	.	-	.	.	.	.	-	-	-	-	-	-
CC(=O)N/C(N)=N/c1nc2cc([N+](=O)[O-])ccc2o1	?	.	-	-	-	-	-	-	-	-	-	-
Cc1cc(C)n(CC(=O)n2c3c(c4ccccc42)CCCC3)n1	.	-	.	.	.	.	-	-	-	-	-	-
C/C(=C\C=C\c1ccccc1)C(=O)c1c(C)cc(C)[nH]c1=O	-	-	-	-	-	-	.	.	.	.	.	.
C=CCNc1nc(Nc2ccccc2F)nc(OCC)n1	-	-	-	-	-	-	.	.	.	.	.	.
CC(C)Cn1c(-c2nn(C)cc2Cl)n[nH]c1=S	45	-	49	59	-	-	-	-	-	-	-	-
COc1ccc(-c2ccc(SCC(=O)N3CCCC3)nn2)cc1OC	-	-	-	-	-	-	.	.	.	.	.	.
CC(C)OC(=O)c1c(NC(=O)Cn2cnc([N+](=O)[O-])n2)sc2c1CCCC2	.	-	.	.	.	.	-	-	-	-	-	-
Cc1ccc(S(=O)(=O)/N=C2/C=C(Sc3ncn[nH]3)C(=O)c3ccccc32)cc1	-	-	-	-	15	-	.	.	.	.	.	.	RGS-Gao=87
O=C(NCc1ccc2c(c1)OCO2)c1ccc(COc2cccc(Cl)c2)o1	-	-	-	-	-	-	.	.	.	.	.	.
COc1ccccc1NC(=O)CCC(=O)N/N=C(/C)c1ccc(C)cc1	-	-	-	-	16	-	-	-	-	-	-	-	RGS-Gao=90
CCOc1ccc(N(CC(=O)Nc2ccccc2)S(C)(=O)=O)cc1	-	-	-	-	-46	-	-	-	-	-	-	-	RGS-Gao=80
CCN1C(=O)[C@H]2[C@H]3[C@H](O)[C@H](O)C/C(=N\OC[C@@H](C)[C@H](OCc4ccccc4)C(C)C)[C@@H]3CC[C@H]2C1=O	-	-	-	-	-	-	.	.	.	.	.	.

Screening results deposited in PubChem BioAssay by NMMLSC.
